In PubChem BioAssay:
Active and inactive are the calls of the source.

How the values were obtained:
[1] = test system: Human papillomavirus type 1a protein E7 (residues 44-93); experiment: small molecules binding HPV E7 44-93 – biochemical, small-molecule microarray, residues 44-93, 635 nm fluorescence, primary screen (AID 1108); settings: fluorescence 635 nm, higher = more signal;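 also: E7 fragment applied at 1 µg/mL in TBST for 1 h at 4 C; score combines spot fluorescence with its signal to noise ratio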
[2] = hepatitis C replication reporter changes, two-sided – Huh7 cells, luciferase reporter, HCV replication inhibitor project, primary screen (AID 1109); settings: Huh7 HCV replicon luciferase reporter, 48 h; higher = more signal;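 also: huh7 hepatoma cells harbouring a luciferase neomycin HCV replicon reporter; luciferase luminescence as measure of HCV replicon replication; test concentration not given here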
[3] = target: Left-right determination factor 2 (Homo sapiens) (UniProt O00292); experiment: small molecules binding LEFTY2 protein – biochemical, small-molecule microarray, 635 nm fluorescence scan, primary screen (AID 1110); settings: higher = more signal
Left-right determination factor 2 (Homo sapiens), sequence (O00292 whole entry, looked up): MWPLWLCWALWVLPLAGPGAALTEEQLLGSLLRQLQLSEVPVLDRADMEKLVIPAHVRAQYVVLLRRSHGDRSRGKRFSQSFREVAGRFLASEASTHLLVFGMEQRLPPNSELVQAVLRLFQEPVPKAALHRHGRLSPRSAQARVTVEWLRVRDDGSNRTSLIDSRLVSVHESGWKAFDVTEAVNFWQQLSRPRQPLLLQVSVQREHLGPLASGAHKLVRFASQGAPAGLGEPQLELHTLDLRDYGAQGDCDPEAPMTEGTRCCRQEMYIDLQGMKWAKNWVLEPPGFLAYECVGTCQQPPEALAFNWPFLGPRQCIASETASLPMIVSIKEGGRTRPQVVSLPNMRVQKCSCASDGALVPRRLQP

[4] = target: Calmodulin-1 (Homo sapiens) (UniProt P0DP23); experiment: small molecules binding calmodulin-1 with EGTA – biochemical, small-molecule microarray, Cy5-labelled CALM1, profiling panel (AID 1111); settings: Cy5-CALM1 binding fluorescence, higher = more signal;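 also: labelled calmodulin applied in Tris saline Tween buffer holding calcium plus EGTA and DTT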
[5] = target: Calmodulin-1 (Homo sapiens) (UniProt P0DP23); experiment: small molecules binding Ca-loaded calmodulin-1 – biochemical, small-molecule microarray, Cy5-labelled CALM1, plus calcium, artefact control for SMM control-protein annotation, profiling panel (AID 1112); settings: Cy5-CALM1 binding fluorescence, higher = more signal;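 also: score merges spot fluorescence with signal to noise from triplicate slides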
[6] = probe aWnt5a binding to arrayed compounds – biochemical, biotinylated probe, 635/667 nm fluorescence, primary screen (AID 1113); settings: small-molecule microarray, higher = more signal;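 also: score merges 667 nm fluorescence intensity with signal-to-noise per printed feature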
[7] = probe aShh binding to arrayed compounds – biochemical, biotinylated probe, 635/667 nm fluorescence, primary screen (AID 1114); settings: small-molecule microarray, higher = more signal;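 also: probe is biotin-labelled aShh protein from a stem cell growth factor screen; measures binding of labelled protein to compounds printed on the slide; score merges feature fluorescence at 667 nm with signal-to-noise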
[8] = probe aNog binding to arrayed compounds – biochemical, biotinylated probe, 635/667 nm fluorescence, primary screen (AID 1115); settings: small-molecule microarray, higher = more signal;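 also: probe is biotinylated aNog protein used at 0.15 µg/mL for 1 h at 4 C; z-score combines 667 nm fluorescence of each spot with its signal to noise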
[9] = target: Torsin-1A-interacting protein 1 (Homo sapiens) (UniProt Q5JTV8); experiment: compound microarray binding of lysate hLAP1 – cell lysate, small-molecule microarray, COS7 lysate, 635/667 nm fluorescence, primary screen (AID 1116); settings: 635 nm fluorescence, higher = more signal
Torsin-1A-interacting protein 1 (Homo sapiens), sequence (Q5JTV8 whole entry, looked up): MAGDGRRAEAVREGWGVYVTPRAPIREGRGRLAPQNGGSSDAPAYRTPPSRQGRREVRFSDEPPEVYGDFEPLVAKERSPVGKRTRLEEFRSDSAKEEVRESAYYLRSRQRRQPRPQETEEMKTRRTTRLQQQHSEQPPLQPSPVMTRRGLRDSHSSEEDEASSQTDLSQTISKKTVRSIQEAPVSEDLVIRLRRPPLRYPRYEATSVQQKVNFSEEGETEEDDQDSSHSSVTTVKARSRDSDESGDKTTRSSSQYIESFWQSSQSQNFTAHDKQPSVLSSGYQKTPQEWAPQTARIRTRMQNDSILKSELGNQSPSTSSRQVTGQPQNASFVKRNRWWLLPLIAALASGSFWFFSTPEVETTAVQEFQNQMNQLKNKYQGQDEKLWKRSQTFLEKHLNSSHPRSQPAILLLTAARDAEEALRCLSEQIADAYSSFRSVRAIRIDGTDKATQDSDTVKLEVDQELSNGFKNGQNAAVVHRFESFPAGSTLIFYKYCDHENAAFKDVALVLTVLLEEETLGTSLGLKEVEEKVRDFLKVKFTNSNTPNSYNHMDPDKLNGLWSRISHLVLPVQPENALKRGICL

[10] = target: Alpha-bungarotoxin (Bungarus multicinctus) (UniProt P60615); experiment: compounds binding labelled alpha-BTX control protein – biochemical, small-molecule microarray, Alexa647 label, 635/667 nm fluorescence, artefact control for SMM control protein annotation, profiling panel (AID 1117); settings: alpha-BTX-A647 binding fluorescence, higher = more signal
Alpha-bungarotoxin (Bungarus multicinctus), sequence (P60615 whole entry, looked up): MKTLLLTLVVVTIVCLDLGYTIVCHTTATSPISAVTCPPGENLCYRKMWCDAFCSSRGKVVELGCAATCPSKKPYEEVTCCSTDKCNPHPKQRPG

Albumin (Bos taurus) = Albumin (Bos taurus) (UniProt P02769); experiment: compounds binding labelled BSA control protein – biochemical, small-molecule microarray, Alexa647 label, 635/667 nm fluorescence, artefact control for SMM control protein annotation, profiling panel (AID 1118); settings: BSA-A647 binding, fluorescence 635 nm, higher = more signal;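 also: score merges 667 nm emission intensity and signal-to-noise per printed compound spot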
Albumin (Bos taurus), sequence (P02769 whole entry, looked up): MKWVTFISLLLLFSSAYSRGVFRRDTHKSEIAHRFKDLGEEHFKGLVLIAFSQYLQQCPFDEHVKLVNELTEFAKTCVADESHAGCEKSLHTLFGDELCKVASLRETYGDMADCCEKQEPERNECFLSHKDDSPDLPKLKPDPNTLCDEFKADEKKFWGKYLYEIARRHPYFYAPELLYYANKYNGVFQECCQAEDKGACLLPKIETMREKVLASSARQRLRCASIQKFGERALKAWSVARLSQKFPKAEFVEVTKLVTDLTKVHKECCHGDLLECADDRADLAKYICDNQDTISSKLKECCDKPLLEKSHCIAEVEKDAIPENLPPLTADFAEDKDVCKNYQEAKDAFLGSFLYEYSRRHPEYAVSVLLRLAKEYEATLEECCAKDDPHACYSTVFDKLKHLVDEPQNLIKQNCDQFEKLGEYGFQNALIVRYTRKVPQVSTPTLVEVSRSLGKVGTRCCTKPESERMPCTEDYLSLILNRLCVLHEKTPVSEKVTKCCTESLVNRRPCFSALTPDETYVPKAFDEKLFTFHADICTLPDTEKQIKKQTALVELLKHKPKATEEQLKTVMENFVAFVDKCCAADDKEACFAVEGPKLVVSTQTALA

[11] = probe aXIP binding to arrayed compounds – biochemical, NeuroSMM set, 635/667 nm fluorescence, primary screen (AID 1119); settings: small-molecule microarray, higher = more signal, called active from +8 up or from −8 down;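 also: probe is the protein aXip251-270 applied at 1 µg/mL to compound-printed slides; binding of probe to printed compounds measured as 667 nm fluorescence plus signal to noise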
[12] = probe aNOTCH3 binding on compound microarray – biochemical, small-molecule microarray, 635/667 nm fluorescence, primary screen (AID 1120); settings: higher = more signal;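 also: probe is a biotin-tagged antibody raised against NOTCH3 rather than NOTCH3 protein; score merges spot fluorescence near 667 nm with spot signal to noise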
[13] = probe aNOTCH2 binding on compound microarray – biochemical, small-molecule microarray, 635/667 nm fluorescence, primary screen (AID 1121); settings: higher = more signal;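 also: score merges feature fluorescence read at 667 nm with its signal to noise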
[14] = target: Carbonic anhydrase 2 (Homo sapiens) (UniProt P00918); experiment: compounds binding carbonic anhydrase 2 – biochemical, small-molecule microarray, Alexa647-labelled CAII, profiling panel (AID 1122); settings: CAII-A647 binding fluorescence, higher = more signal
[15] = COS7 lysate on small-molecule microarray, probe aHis, 635 nm (AID 1123); settings: COS7 cell lysate, fluorescence, higher = more signal;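 also: z-score combines 667nm fluorescence intensity with signal-to-noise per printed compound spot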
[16] = probe aLAP1 signal on lysate-treated microarray – cell lysate, small-molecule microarray, COS7 lysate, primary screen (AID 1124); settings: probe aLAP1, fluorescence, higher = more signal;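 also: lysate comes from COS7 cells expressing LAP1 and is applied at 0.3 µg/mL; score merges spot fluorescence near 667 nm with signal-to-noise over triplicate slides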
Sam68 (KHDRBS1) = experiment: compounds binding KHDRBS1 protein – biochemical, small-molecule microarray, 635 nm fluorescence, primary screen (AID 1125); settings: higher = more signal;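 also: score merges 667 nm channel intensity with signal to noise over triplicate slides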
[17] = test system: Chordin-like protein 2 (CHRDL2); experiment: compounds binding chordin-like 2 – biochemical, small-molecule microarray, 635 nm fluorescence, primary screen (AID 1126); settings: fluorescence 635 nm, higher = more signal;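 also: printed compound slides probed with Chrdl2 protein at 4 µg/mL for 1 h at 4 C; score merges 667 nm emission intensity with signal to noise over three replicate slides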
[18] = target: Concanavalin-A (Canavalia ensiformis) (UniProt P02866); experiment: compounds binding concanavalin A lectin – biochemical, small-molecule microarray, Alexa647 label, 635 nm, artefact control for SMM control protein annotation, primary screen (AID 1127); settings: ConA-A647 binding fluorescence, higher = more signal;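 also: z combines 667 nm emission intensity with signal-to-noise across three replicate slides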
Concanavalin-A (Canavalia ensiformis), sequence (P02866 whole entry, looked up): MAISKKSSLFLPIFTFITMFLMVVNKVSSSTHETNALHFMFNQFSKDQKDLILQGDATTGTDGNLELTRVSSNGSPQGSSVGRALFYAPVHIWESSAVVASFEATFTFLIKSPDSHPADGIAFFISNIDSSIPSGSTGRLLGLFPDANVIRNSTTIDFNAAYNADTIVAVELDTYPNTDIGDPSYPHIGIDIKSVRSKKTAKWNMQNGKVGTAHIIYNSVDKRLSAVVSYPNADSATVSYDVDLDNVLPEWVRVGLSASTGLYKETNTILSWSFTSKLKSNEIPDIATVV

Structure (SMILES): CC(C)C(=C=CC[C@@H](O)c1cccc(OCCO)c1)C[C@@H](O)c1ccccn1
- composite z-score [1]: 0.0406
- z-score [2]: -0.658
- composite z-score [3]: -0.315
- composite z-score [4]: -0.303
- composite z-score [5]: -0.207
- composite z-score [6]: -0.152
- composite z-score [7]: -0.154
- composite z-score [8]: -0.104
- composite z-score [9]: 1.63
- composite z-score [10]: -0.142
- composite z-score (Albumin (Bos taurus)): 0.0608
- composite Z-score [11]: -0.259 (inactive)
- composite z-score [12]: -0.0362
- composite z-score [13]: -0.123
- composite z-score [14]: 0.26
- composite z-score [15]: -0.293
- composite z-score [16]: 0.726
- composite z-score (Sam68 (KHDRBS1)): -0.228
- composite z-score [17]: -0.377
- composite z-score [18]: -0.155

Structure (SMILES): [N-]=[N+]=Nc1ccccc1C[C@]1(C(=O)O)N=C(c2ccc(OCCCO)cc2)O[C@H]1c1ccccc1
- composite z-score [1]: 1.36
- z-score [2]: 0.939
- composite z-score [3]: -1.07
- composite z-score [4]: 0.163
- composite z-score [5]: 0.943
- composite z-score [6]: 0.2
- composite z-score [7]: -0.0337
- composite z-score [8]: 0.564
- composite z-score [9]: 0.764
- composite z-score [10]: 0.618
- composite z-score (Albumin (Bos taurus)): 0.784
- composite Z-score [11]: 0.0778 (inactive)
- composite z-score [12]: -0.0316
- composite z-score [13]: -0.121
- composite z-score [14]: 0.601
- composite z-score [15]: 2.58
- composite z-score [16]: 0.266
- composite z-score (Sam68 (KHDRBS1)): 0.822
- composite z-score [17]: -1.09
- composite z-score [18]: 0.552

Structure (SMILES): CC(=O)NCCCC[C@@H]1NC(=O)[C@@H]2C[C@H](C(=O)NCCCCCCN)[C@H](c3cccc(OCCO)c3)N2C1=O
- composite z-score [1]: 0.601
- z-score [2]: -0.69
- composite z-score [3]: -0.535
- composite z-score [4]: 1.47
- composite z-score [5]: 1.35
- composite z-score [6]: -0.0519
- composite z-score [7]: -0.0066
- composite z-score [8]: -0.153
- composite z-score [9]: 1.79
- composite z-score [10]: 2.15
- composite z-score (Albumin (Bos taurus)): 0.851
- composite Z-score [11]: 0.801 (inactive)
- composite z-score [12]: -0.0682
- composite z-score [13]: -0.149
- composite z-score [14]: 0.779
- composite z-score [15]: 1.72
- composite z-score [16]: 1.89
- composite z-score (Sam68 (KHDRBS1)): 1.12
- composite z-score [17]: -0.878
- composite z-score [18]: 1.12

Structure (SMILES): CCCCC(=O)N(CCN1CCOCC1)[C@@H]1CC(C(=O)NCCO)=C[C@H](Oc2c(I)cc(CO)cc2OC)[C@H]1O
- composite z-score [1]: 0.33
- z-score [2]: 0.282
- composite z-score [3]: 0.653
- composite z-score [4]: -0.282
- composite z-score [5]: -0.598
- composite z-score [6]: -0.19
- composite z-score [7]: -0.358
- composite z-score [8]: -0.31
- composite z-score [9]: -0.0458
- composite z-score [10]: 0.354
- composite z-score (Albumin (Bos taurus)): -0.365
- composite Z-score [11]: -0.18 (inactive)
- composite z-score [12]: -0.163
- composite z-score [13]: -0.185
- composite z-score [14]: -0.142
- composite z-score [15]: -0.463
- composite z-score [16]: -0.265
- composite z-score (Sam68 (KHDRBS1)): 0.593
- composite z-score [17]: 0.459
- composite z-score [18]: 0.331

Structure (SMILES): CS(=O)(=O)CCOC(=O)C1=CC(CCCO)=CC(C2CC2)N(Cc2cccc(OC(F)(F)F)c2)C=C1C(=O)OCCS(C)(=O)=O (stereo not given)
- composite z-score [1]: 1.3
- z-score [2]: -1.63
- composite z-score [3]: -0.022
- composite z-score [4]: 0.238
- composite z-score [5]: 0.478
- composite z-score [6]: -0.0643
- composite z-score [7]: -0.0243
- composite z-score [8]: 0.576
- composite z-score [9]: 1.9
- composite z-score [10]: 0.0358
- composite z-score (Albumin (Bos taurus)): 0.42
- composite Z-score [11]: 3.23 (inactive)
- composite z-score [12]: 0.0311
- composite z-score [13]: -0.133
- composite z-score [14]: 0.751
- composite z-score [15]: 1.16
- composite z-score [16]: -0.0318
- composite z-score (Sam68 (KHDRBS1)): 1.33
- composite z-score [17]: -0.316
- composite z-score [18]: 0.244
